# Hits are enriched below; roughly 7.3% of the tested compounds scored in any of these assays.
# SMN2 splice enh: SMN2 splice variant enhancement; HEK293 SMN2-luciferase splicing reporter, luminescence, 30-36 h; Potency, µM (series often up to 46.1 µM), actives largely listed as activators; 210,000 compounds, 2.8% hits; note: nearly all actives have a fitted effect of over 55% in size
#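 qHTS luciferase splicing reporter: luminescence rises when SMN2 exon 7 is included in transfected HEK293 cells. Compound exposure lasted 30-36 h at 37C, with 4.5 mM final sodium butyrate as control, followed by a ONE-Glo read.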
# KinaseGlo FLuc: Kinase-Glo luciferase inhibition (counter-screen). Q27757. Kinase-Glo luciferase, ATP luminescence, 8 min. Potency, µM (titrated, usually from 38.3 µM), most hits filed as inhibitors. 200,000 compounds, 0.28% hits. AID 1379; note: nearly all actives have a fitted effect of over 60% in size
#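 Inhibition of Kinase-Glo luciferase light generation was assessed at 10 uM ATP in pH 7.2 imidazole buffer, with luminescence measured after eight minutes at ambient temperature.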
# ELG1 genotoxic: induces genotoxicity in HEK293T cells with luciferase-tagged ELG1; HEK293T ELG1-luciferase reporter, luminescence, 16 h; Potency, µM (titrated, usually from 46 µM), hits mostly activators; 330,000 compounds, 1.3% hits; AID 504466; note: nearly all actives have a fitted effect of over 60% in size
#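 Genotoxicity was scored as increased ELG1-luciferase reporter signal, measured by ONE-Glo luminescence (30 min, room temperature). Compound or vehicle exposure of the HEK293T reporter cells lasted 16 hr at 37°C.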
# Rab9 promoter act: activates the Rab9 promoter; AID 485297; Huh7 Rab9 promoter-luciferase reporter, luminescence, 24 h; Potency, µM (series often up to 9.22 µM), hits mostly activators; 320,000 compounds, 2.8% hits; note: nearly all actives have a fitted effect of over 60% in size
#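 Promoter activation is measured as luciferase luminescence in Huh7 cells stably transfected with a Rab9 promoter–luciferase construct, following 24 h compound exposure at 37 °C and 10 min reagent incubation at ambient temperature.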
# FLuc modulator: inhibits or activates purified firefly luciferase, miR-21 counter-screen. P08659. purified FLuc, Km substrates, luminescence inhibition. Potency, µM (top dose mostly 57.5 µM), actives largely listed as inhibitors. 360,000 compounds, 6.9% hits; note: nearly all actives have a fitted effect of over 55% in size
# Target sequence (P08659 whole entry, looked up): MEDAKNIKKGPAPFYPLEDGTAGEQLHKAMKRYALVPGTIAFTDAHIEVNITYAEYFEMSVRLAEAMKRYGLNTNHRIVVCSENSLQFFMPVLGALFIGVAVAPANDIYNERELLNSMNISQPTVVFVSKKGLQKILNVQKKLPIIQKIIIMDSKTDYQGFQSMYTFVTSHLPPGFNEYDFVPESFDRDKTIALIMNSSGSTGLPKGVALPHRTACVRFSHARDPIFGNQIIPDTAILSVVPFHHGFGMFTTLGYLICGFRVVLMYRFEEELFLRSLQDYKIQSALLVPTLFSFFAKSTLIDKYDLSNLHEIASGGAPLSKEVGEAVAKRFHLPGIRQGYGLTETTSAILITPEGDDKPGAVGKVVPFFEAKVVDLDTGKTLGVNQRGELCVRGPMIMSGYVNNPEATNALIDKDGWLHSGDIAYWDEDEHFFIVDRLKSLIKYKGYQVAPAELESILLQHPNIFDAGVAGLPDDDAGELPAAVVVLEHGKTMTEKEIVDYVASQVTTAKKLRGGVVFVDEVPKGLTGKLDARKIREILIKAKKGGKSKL
#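 Biochemical qHTS of compounds, final roughly 60 µM downward over six points, against 10 nM purified firefly luciferase using Km concentrations of substrates (10 uM D-luciferin, 10 uM ATP) in Tris acetate pH 7.5 buffer; luminescence output.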
# NPC1 prom act: activators of NPC1 promoter | Huh7 NPC1 promoter luciferase reporter, 24 h | Potency, µM (titrated, usually from 9.22 µM), actives largely listed as activators | 320,000 compounds, 2.4% hits; note: nearly all actives have a fitted effect of over 60% in size
#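 Huh7 reporter cells (NPC1 promoter driving luciferase) are dosed with compound for 24 h at 37 °C, 5% CO2; luciferase detection reagent is then added and luminescence measured after 10 min at ambient temperature.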
# Hits are given with their value; - = inactive; ? = inconclusive; . = no result shown; [ ] = another dose, or the depositor's remark. Calls come from the whole dose curve; as a rule, active = well fitted curve in the direction sought with a large enough effect; inconclusive = small, poorly fitted or top-dose-only effect, or another doubt; inactive = no such curve, though single readings can be large; an effect the other way counts as inactive or inconclusive.
SMILES,SMN2 splice enh,KinaseGlo FLuc,ELG1 genotoxic,Rab9 promoter act,FLuc modulator,NPC1 prom act
COc1cc(C(=O)Nc2cc(-c3nc4cc(C)ccc4o3)ccc2C)cc(OC)c1OC,?,-,?,?,0.27µM,?
Cc1cccc(-c2nc3c(cnn3-c3ccccc3)c(=O)n2-c2cccc(Cl)c2)c1,-,.,.,.,-,.
Cc1cccc(C(=O)Nc2ccc3c(c2)ncn3C)c1,.,.,?,1.3µM,9.5µM,1.6µM
O=C(Cc1ccccc1)N/N=C/C=C/c1ccccc1[N+](=O)[O-],.,.,-,?,-,?
Cc1cccc(C)c1Nc1nnc(SCc2nc3ccccc3s2)s1,?,-,?,-,6µM,-
O=C(Nc1ccc2c(c1)OCO2)N1CCN(c2ccc(F)cc2)CC1,-,-,-,?,24µM,?
Cc1csc(NC(=O)c2cc3c(C)nn(Cc4ccccc4Cl)c3s2)n1,-,-,-,-,10.7µM,-
Cc1cc(Cl)ccc1NC(=O)CCS(=O)(=O)c1ccc2c(c1)CC(C)N2C(=O)C1CC1 (centres undefined),.,.,.,.,-,.
O=C(N/N=C/c1ccncc1)c1cc(-c2ccc(Br)s2)[nH]n1,.,.,-,-,15.1µM,-
CC(=O)N1CCc2c(sc(NC(=O)C3COc4ccccc4O3)c2C(N)=O)C1 (centres undefined),.,.,-,-,-,-
C/C(=N\NC(=O)c1ccccn1)C12CC3CC(CC(C3)C1)C2,-,-,-,?,15.1µM,-
Cc1cccc(N2CCN(C(=O)Cn3nc(Cc4cccnc4)c4ccccc4c3=O)CC2)c1C,-,.,.,.,-,.
Cc1ccc2oc(-c3ccc(C)c(NC(=S)NC(=O)c4cccs4)c3)nc2c1,?,-,8.2µM,-,6µM,-
COc1ccc(Cl)cc1-c1nc(N)nc(N(C)C)n1,-,-,-,-,-,-
COC(=O)CCS(=O)(=O)c1nc(-c2ccccc2)cc(C(F)(F)F)n1,13µM,-,-,-,-,-
CSc1cccc(NC(=O)c2ccc3c(c2)CCCN3S(C)(=O)=O)c1,-,.,.,.,12µM,.
CC(C)c1ccc(NC(=O)C2CCCN2S(=O)(=O)c2ccc3nc(-c4ccccc4)[nH]c3c2)cc1 (centres undefined),.,.,.,.,-,.
Cc1ccc(NC(=O)c2cc3c(s2)CCCC3)cc1,12.6µM,-,?,1.41µM,5.36µM,3.16µM
CN1CCN(NC(=O)c2cc(-c3ccc(Br)s3)nc3ccccc23)CC1,.,.,-,-,?,-
Cc1ccc(C(=O)NCC(c2ccco2)S(=O)(=O)c2ccc(Cl)cc2)cc1C (centres undefined),.,.,.,.,-,.
CCN(CCCNC(=O)c1ccc(Sc2ccc(Cl)cc2)c(NC(C)=O)c1)c1ccccc1,.,.,.,.,-,.
COc1ccc(CC(=O)Nc2ccc(-c3ccc4nnc(C)n4n3)cc2)cc1OC,18µM,-,21µM,-,-,-
O=S(=O)(NC1=NCCC1)c1cccc(NC(=S)Nc2ccc(OC(F)F)cc2)c1,.,.,-,.,.,.
O=C(O)c1ccccc1C(=O)Nc1nc(-c2ccc3ccccc3c2)cs1,.,.,-,?,17µM,-
CCC(=O)N1N=C(c2ccc(C)o2)CC1c1ccc(N(C)C)cc1 (centres undefined),-,-,-,-,?,-
SMILES,SMN2 splice enh,KinaseGlo FLuc,ELG1 genotoxic,Rab9 promoter act,FLuc modulator,NPC1 prom act
O=C(/C=C/c1ccc2c(c1)OCO2)c1cccnc1,.,.,-,-,15.1µM,-
COc1ccc(/C=C/C(=O)c2ccc3c(c2)OCCO3)cc1[N+](=O)[O-],-,-,-,-,6.7µM,-
CCN(CC)C(=O)c1c(NC(=O)c2cccc(C)c2)sc2c1CCC(C)C2 (centres undefined),-,.,.,.,17µM,.
CCCc1noc(-c2cccc([N+](=O)[O-])c2)n1,-,-,-,-,-,-
CCOC(=O)Nc1nnc(-c2ccc(OC)cc2)s1,-,-,?,?,4.8µM,-
CC(=O)N(c1nnc(-c2ccc(C)cc2)s1)C1CCCC1,.,.,?,?,13.5µM,-
COc1ccc(OC)c(/C=N/NC(=O)c2ccc3nc[nH]c3c2)c1,.,.,-,-,?,-
CCOc1ccccc1-c1nc(-c2ccc(C)nc2OC)no1,?,-,?,3.16µM,9.53µM,4.47µM
O=C(NCCCl)c1ccc(OCc2ccccc2)cc1Cl,13µM,-,-,1.6µM,?,?
COc1ccc(NC(=O)c2cc(-c3ccc(OC)c(OC)c3)on2)cc1OC,-,-,-,-,-,-
COc1ccc(C(=O)O/N=C(\N)c2ccc(Cl)cc2)cc1,.,.,?,?,2.4µM,3.2µM
COc1ccc(CNC(=O)Cc2c(C)c3c(cc(C)c4c(C)coc43)oc2=O)cc1,-,.,.,.,-,.
CCc1ccc(-n2c(N3CCN(c4cccc(C)c4C)CC3)nc3ccccc3c2=O)cc1,-,.,.,.,-,.
O=C(N/N=C/c1ccc2c(c1)OCO2)c1cc(-c2ccc(F)cc2)nc2ccccc12,-,-,-,-,5.4µM,-
CCOc1ccc(C(=O)COC(=O)c2nc3nccc(C)n3n2)cc1,.,.,-,-,-,-
COc1ccc(CCNC(=O)CCS(=O)(=O)c2cc(Br)cc3c2N(C(C)=O)CC3)cc1OC,-,.,.,.,-,.
CC(C)c1ccc(NC(=O)c2ccc(NS(C)(=O)=O)cc2)cc1,-,-,-,-,6.7µM,-
O=C(N/N=C/c1cccc(OC2CSC2)c1)c1ccccc1O,-,-,-,-,6.7µM,-
CCCCCOC(=O)c1[nH]c2c(c1C)C(=O)C(C(=O)OC)C(C)C2 (centres undefined),-,-,-,?,11µM,-
COc1cccc([C@@H]2Oc3ccc(OC)cc3C(=O)[C@H]2OC(=O)NCc2ccc3c(c2)OCO3)c1,-,-,?,?,6µM,-
Cc1cccn2c(=O)c3cc(C(=O)NCCc4ccc(S(N)(=O)=O)cc4)n(C)c3nc12,.,.,.,.,-,.
NC(=O)c1ccccc1NC(=O)c1ccc2c(c1)OCO2,.,.,?,1.8µM,7.6µM,1µM
O=C(Nc1cccc(F)c1)c1ccc2c(c1)OCO2,6.31µM,-,5.17µM,1.58µM,10.7µM,2.82µM
Cc1ccc(C)c(NC(=O)C2CCCN(S(=O)(=O)c3cccc4nsnc34)C2)c1 (centres undefined),-,.,.,.,-,.
COc1cc(OC)cc(-c2sc3ccccc3c(=O)c2I)c1,.,-,.,.,.,.
COc1ccc(/C(N)=N/OC(=O)c2ccc(Br)o2)cc1,.,.,?,?,6µM,?
CC(C)CCC[C@@H](C)[C@@H]1CC[C@@H]2[C@H]3CC[C@H]4C[C@@H](N)CC[C@@]4(C)[C@@H]3CC[C@]21C,-[9.22 µM],-[7.66 µM],.,.,.,.
Cc1ccc(NC(=O)N2CCC(c3ccccc3)C2)cc1C (centres undefined),13µM,-,?,0.79µM,4.8µM,1.4µM
O=C(CSc1ncn[nH]1)Nc1ccc2c(c1)OCCO2,-,-,?,?,?,-
Cc1cccc(C(=O)NNC(=O)C23CC4CC(CC(C4)C2)C3)c1O,.,.,-,-,15µM,-

# Assay outcomes (PubChem)
